# The panel holds about 83,000 compounds, 20% with a hit somewhere; the sample as a whole holds those more often.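 48-hour exposure, single concentration, 96-well plates; percent growth endpoint where 0 means no net growth. Active: below 10.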 A number with no mark means an inactive call. The source made the active and inactive calls.
# Columns and labels:
# Assay in all cases: NCI-60 one-dose screen, 48 h (100 = growth as untreated, 0 = no growth, -100 = all killed)
# Conditions in all cases: 10 µM unless noted
# HCT-15 colon = test system: HCT-15 colon
# HT29 colon = test system: HT29 colon
# SNB-75 CNS = test system: SNB-75 CNS
# SNB-19 CNS = test system: SNB-19 CNS
# U251 CNS = test system: U251 CNS
# PC-3 prostate = test system: PC-3 prostate
# SK-MEL-5 melanoma = test system: SK-MEL-5 melanoma
# UACC-62 melanoma = test system: UACC-62 melanoma
# LOX IMVI melanoma = test system: LOX IMVI melanoma
# SK-MEL-28 melanoma = test system: SK-MEL-28 melanoma
SMILES,growth (HCT-15 colon),growth (HT29 colon),growth (SNB-75 CNS),growth (SNB-19 CNS),growth (U251 CNS),growth (PC-3 prostate),growth (SK-MEL-5 melanoma),growth (UACC-62 melanoma),growth (LOX IMVI melanoma),growth (SK-MEL-28 melanoma)
COc1ccc(/C=C(/C2=NCCN2)n2ccc3ccccc32)cc1,95.7%,89%,65%,91.6%,89%,73.4%,94.7%,86.8%,84.7%,104%
CCOc1cc(/C=N\NC(=O)N/N=C/c2ccc(O)c(OCC)c2)ccc1O,28.7%,27.6%,0.378% (active),39.8%,33.7%,33%,11.5%,26.2%,42.6%,52.3%
CC1(C)S[C@@H]2[C@H](NC(=O)[C@H](C(=O)O)c3cccs3)C(=O)N2[C@H]1C(=O)O,98.7%,102%,104%,105%,94.4%,99.2%,106%,102%,99.4%,116%
CCN(CC)CCCCCCNc1cccc2cc(Br)cnc12,84.7%,16.9%,92.2%,107%,81.2%,54.2%,94.7%,113%,69.3%,108%
COc1ccc(-c2cc(-c3ccc(Cl)cc3)nc(NCCCCNc3ccnc4cc(Cl)ccc34)n2)cc1,0.532% (active),4.81% (active),99.5%,95.5%,70.9%,54.8%,26.8%,84.8%,-78.3% (active),-7.9% (active)
Cc1ccc(S(=O)(=O)Oc2ccc(Br)cc2Br)cc1,48.5%,34.5%,64.8%,75.7%,48.5%,79.4%,77.9%,63.8%,52.3%,92.8%
CC1(C)C(=NO)C(C)(C)C1=NO,102%,105%,96.5%,107%,113%,90.7%,103%,109%,108%,113%
O=S(=O)(NCCCNc1nccc(-c2c(-c3cccc(F)c3)nc3occn23)n1)c1cccc2ccccc12,29.2%,5.59% (active),62.5%,64.7%,49.8%,18.1%,27%,31.5%,35.3%,64.9%
C=C(C)[C@@H]1CC[C@]2(COCCC#N)CC[C@]3(C)[C@H](CC[C@@H]4[C@@](C)(CCCNCCC#N)[C@H](C(=C)C)CC[C@]43C)[C@@H]12,35.7% [100 µM],2.94% [100 µM] (active),40.8% [100 µM],59% [100 µM],5.95% [100 µM] (active),20.1% [100 µM],2.58% [100 µM] (active),29.8% [100 µM],-74.4% [100 µM] (active),-37.3% [100 µM] (active)
ClC1=C(Cl)C(Cl)=C(Cl)C1=Cc1ccccc1,-55.1% (active),-30.1% (active),-77% (active),-16.8% (active),-50.3% (active),-10.3% (active),-95.8% (active),-77% (active),-91.5% (active),-87.5% (active)
CN(C)c1ccc(-c2ccc(-c3ccc(C(=N)N)cc3)s2)cc1,-74.6% (active),-65.6% (active),97.6%,-70.2% (active),-86.8% (active),-91.6% (active),74.3%,37.1%,12.7%,94.1%
C=C(C)[C@@H]1CC[C@]2(C(=O)N3CCN(C)CC3)CC[C@]3(C)[C@H](CC[C@@H]4[C@@]5(C)C/C(=C/c6ccncc6)[C@H](O)C(C)(C)[C@@H]5CC[C@]43C)[C@@H]12,-28.6% [100 µM] (active),-65.8% [100 µM] (active),4.76% [100 µM] (active),14.4% [100 µM],-70.5% [100 µM] (active),-20.2% [100 µM] (active),-82.4% [100 µM] (active),-56% [100 µM] (active),-77.3% [100 µM] (active),-54.3% [100 µM] (active)
O=C(CSc1nc2ccc([N+](=O)[O-])cc2[nH]1)Nc1ccc(F)c(Cl)c1,18.5%,14.4%,28.7%,11.6%,11.6%,8.99% (active),-10.8% (active),5.92% (active),24.2%,22%
CCOC(=O)c1nn(C2CCCCO2)c2ccc(NC(=O)Cn3nnc4ccccc43)cc12 (stereo not given),95.9%,115%,78.6%,86.5%,96.4%,110%,99.1%,99.9%,96.5%,106%
COc1c(B(O)O)cccc1-c1nc2ccc3[nH]ncc3c2c2c1CCC2,54.7%,63.8%,32.7%,82.3%,66.1%,60.2%,52.4%,57.6%,53.3%,86.3%
O=C1COCCN1c1ccc(Nc2nc(Cl)nc(N3CCOCC3)n2)cc1,91.8%,89.4%,89.7%,95.9%,101%,96.8%,100%,96%,93.8%,101%
Cc1cc(C)c(O)c(CNCCCCCCNCc2cc(C)cc(C)c2O)c1,-53.2% (active),-6.14% (active),-23.7% (active),-46.1% (active),-59.2% (active),34.7%,-91.8% (active),-68.9% (active),-85% (active),-82.6% (active)
CN(C)CCOc1ccc(/C(=C(/CCCl)c2ccccc2)c2ccccc2)cc1,23.9%,-78.8% (active),36.8%,36.2%,-54.6% (active),18.7%,-98.3% (active),-21.7% (active),-84.6% (active),-30.3% (active)
Cc1ccc(Oc2c(/C=N/NC(=O)Cn3c(=O)sc4ccccc43)c(C)nn2-c2ccccc2)cc1,42.2%,31.3%,53.4%,61.5%,42.9%,35.8%,37.7%,52.7%,64.7%,93.5%
CCOC(=O)C(=Cc1ccccc1[N+](=O)[O-])C(=O)OCC,5.68% (active),11.4%,-7.8% (active),59.6%,23.4%,47%,20.4%,32.3%,-18.5% (active),33.7%
